Experimental data from PubChem BioAssay AID489008 (National Center for Advancing Translational Sciences (NCATS), 2010).
Records with an inconclusive call do not appear. Active and inactive are the calls of the source. Calls come from the whole dose curve; as a rule, active = well fitted inhibition curve with a large enough effect; inconclusive = small, poorly fitted or top-dose-only effect; inactive = flat fitted curve, though single readings scatter.

target: Ferritin light chain (Equus caballus) (UniProt P02791); assay: Confirmation Assay for Identification of Novel General Anesthetics; conditions: apoferritin 1-aminoanthracene fluorescence displacement; note: nearly all actives have a fitted effect of over 40% in size
In short: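 Competitive displacement of profluorescent 1-aminoanthracene from 10 uM horse-spleen apoferritin in 50% saturated 1-AMA/PBS; 10 min RT, fluorescence Ex 380/Em 535. Normalized to free 1-AMA and complex; four-parameter Hill fit.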
Potency is the fitted concentration of half-maximal effect.

Ferritin light chain (Equus caballus), sequence (P02791 2-175 limits assumed): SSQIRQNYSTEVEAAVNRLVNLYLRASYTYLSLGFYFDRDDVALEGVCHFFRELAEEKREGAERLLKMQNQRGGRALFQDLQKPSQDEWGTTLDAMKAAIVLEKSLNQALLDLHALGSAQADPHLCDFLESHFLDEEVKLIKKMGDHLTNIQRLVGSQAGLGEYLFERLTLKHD

Potency, active:
COc1cccc(CNc2ccc(F)c(Cl)c2)c1 7.94 µM
Cc1ccc(Cl)cc1NC(=O)C1COc2ccccc2O1 (stereo not drawn) 20 µM
Cc1ccccc1OCC(=O)N1CCCc2ccccc21 17.8 µM
O=C(CSc1nnnn1C1CCCCC1)Nc1nc2c(s1)CCCC2 31.6 µM
O=C1CCCCCCC1Sc1ccccc1[N+](=O)[O-] (stereo not drawn) 7.94 µM
CCc1c(O)nc(SC2CC(=O)N(c3ccccc3)C2=O)[nH]c1=O (stereo not drawn) 31.6 µM
Cc1ccc(C2=NN(CC(=O)NCc3cccs3)C(=O)CC2)cc1 7.08 µM
O=C(Oc1cccc(O)c1)C1CCCCC1 11.2 µM
NCCOc1ccc(C23CC4CC(CC(C4)C2)C3)cc1 11.2 µM
O=C(Nc1ccc(Br)cc1)N1CCCCCC1 25.1 µM
O=C(OCC(=O)C12CC3CC(CC(C3)C1)C2)c1ccccn1 14.1 µM
O=C(CCC1CCCCC1)Nc1nccs1 39.8 µM
Cc1ccc(NCc2ccccc2)cc1 10 µM
Nc1ccccc1Oc1ccc2ccccc2c1 11.2 µM
O=C(O)Cc1csc(Nc2cccc(Cl)c2)n1 12.6 µM
CC1CCCCN1S(=O)(=O)Cc1ccccc1Cl (stereo not drawn) 14.1 µM
O=C(CSCc1ccccc1)Nc1cc([N+](=O)[O-])ccc1F 31.6 µM
COCCCNC(=O)Cn1nc(-c2ccc(C)cc2)ccc1=O 14.1 µM
O=C1NC2(CCCCCC2)Oc2ccccc21 20 µM
COc1ccc(/C=N/NC(=O)CC(=O)NC2CCCCC2)cc1 6.31 µM
COC(=O)c1ccc(/C=N/OCC(=O)NC2CCCCCCC2)cc1 7.94 µM
Nn1cnnc1SCC(=O)Nc1ccc(C2CCCCC2)cc1 7.08 µM
Nc1cc(N)nc(SCC(=O)N2CCc3ccccc32)n1 7.08 µM
O=C(CCNc1cccc(Cl)c1)c1ccco1 31.6 µM
N#CCc1ccc(Oc2ncc(C(F)(F)F)cc2Cl)cc1 17.8 µM
C/C(=N\O)C(C)(C)Nc1ccc(Br)cc1 8.91 µM
COc1cccc(NC(=O)Nc2nc(SC(C)(C)C)ns2)c1 10 µM
O=C(CCC1CCCCC1)Nc1nncs1 15.8 µM
Cc1cc(N2CC(C(=O)Nc3nccs3)CC2=O)ccc1C(C)C (stereo not drawn) 14.1 µM
Cc1ccc(C2=NN(CC(=O)NCCc3ccccc3)C(=O)CC2)cc1 5.19 µM
c1ccc(CCNc2nc3ccccc3s2)cc1 10 µM
CC1CCCC(NC(=O)COC(=O)c2ccc(N(C)C)cc2)C1C (stereo not drawn) 7.08 µM
CC1Cc2ccccc2N1C(=O)CSc1nnnn1C (stereo not drawn) 28.2 µM
COc1cccc(C(=O)COC(=O)CCC(=O)c2ccccc2)c1 7.94 µM
CCCC(C)NS(=O)(=O)c1ccc(OC)c(C)c1 (stereo not drawn) 20 µM
O=c1[nH]c(SCC2CCCCO2)nc2ccccc12 (stereo not drawn) 14.1 µM
CC1CCCN(C(=O)Cc2cccc3ccccc23)C1 (stereo not drawn) 31.6 µM
CC(C)CCSc1nc2ccccc2[nH]1 15.8 µM
